# In all, about 360,000 compounds went through this assay and about 3,700 (1%) were called active. The full list was thinned out, with actives kept by preference. Values without a mark were called inactive. Cut-off read from the data, not from the text of the source: active = activation above about 30%; inactive = the rest.
# Target: D(1A) dopamine receptor (Homo sapiens) (UniProt P21728)
# Experiment: Allosteric Agonists of the Human D1 Dopamine Receptor: qHTS; note: 0% is about no effect
# Details: HEK293 T-REx D1 cells, calcium flux, agonist mode; at 2 µM; stronger effect = higher value
# How it was run: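 Inducible HEK293 T-REx D1 cells, force-coupled to calcium signalling, were plated at 4000 cells/well with tetracycline and held overnight at 30 C. After no-wash calcium dye loading, compound-evoked calcium rise over 180 s flagged agonists.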
# Chain of D(1A) dopamine receptor (Homo sapiens) (P21728 whole entry, looked up): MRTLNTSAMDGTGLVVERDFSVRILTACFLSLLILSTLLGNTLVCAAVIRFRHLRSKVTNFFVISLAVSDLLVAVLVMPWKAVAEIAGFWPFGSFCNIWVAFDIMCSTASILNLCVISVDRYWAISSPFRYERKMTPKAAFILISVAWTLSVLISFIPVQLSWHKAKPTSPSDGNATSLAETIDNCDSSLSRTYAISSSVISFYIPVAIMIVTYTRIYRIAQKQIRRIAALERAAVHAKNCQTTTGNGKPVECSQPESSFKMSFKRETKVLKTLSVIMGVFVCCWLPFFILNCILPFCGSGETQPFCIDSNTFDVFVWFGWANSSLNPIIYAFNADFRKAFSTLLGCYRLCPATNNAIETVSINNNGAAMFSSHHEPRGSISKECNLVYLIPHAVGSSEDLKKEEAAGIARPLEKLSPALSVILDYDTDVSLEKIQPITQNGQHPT
row,SMILES,activation
1,CCOc1ccc(CNC(=O)c2ccc(CS(=O)c3ccccc3)o2)cc1 (stereo unspecified),0.22%
2,CCOc1ccccc1NC(=O)C1CCCN(S(=O)(=O)c2cn(C)cn2)C1 (stereo unspecified),-2.08%
3,CCN(CC)c1ccc2cc(C(N)=O)/c(=N\NC(=O)c3ccncc3)oc2c1,68.8% (active)
4,Cc1cc2oc(C(=O)N(Cc3ccc(Cl)cc3)Cc3ccco3)c(C)c2cc1Cl,18.5%
5,COc1ccc(C(CCNCc2ccccc2F)c2ccc(F)cc2)cc1 (stereo unspecified),41.1% (active)
6,Cc1ccc(NC(=O)COC(=O)CNC(=O)c2ccc(Cl)cc2Cl)cc1S(=O)(=O)N1CCOCC1,31.1% (active)
7,C=CCOc1ccc(/C=C/C(=O)OCC(=O)NC(C)c2ccc(F)cc2)cc1 (stereo unspecified),7.04%
8,CCOCCCNC(=O)c1ccc2nc(CCc3ccccc3)oc2c1,0.808%
9,COc1ccccc1NC(=O)C(=O)c1cc(C)n(-c2ccccc2F)c1C,1.84%
10,Cc1ccc(Nc2nc(CSc3nnnn3-c3ccccc3)cc(=O)[nH]2)cc1,0.0289%
11,O=C(CCc1cn(Cc2ccc(F)cc2)c2ccccc12)NC1CCCCC1,4.91%
12,N=c1c2c(-c3ccccc3)c(-c3ccccc3)n(Cc3ccccc3)c2ncn1CCCO,112% (active)
13,CCOC(=O)c1cc2ccccc2n1CC(=O)c1ccccc1,6.36%
14,COc1ccc(C(=O)NC(=S)NNC(=O)c2c(-c3ccccc3)noc2C)cc1,86.2% (active)
15,CCC(=O)N1c2ccccc2CC1C(=O)N1CCN(c2cccc(OC)c2)CC1 (stereo unspecified),-0.217%
16,CCOC(=O)c1cc2c(=O)n3ccccc3nc2n(CC2CCCO2)c1=NC(=O)c1ccc(C(C)(C)C)cc1 (stereo unspecified),2.73%
17,COc1ccc(OC)c(NC(=O)CSC2=Nc3ccccc3C3=NC(CC(=O)NCc4ccc(F)cc4)C(=O)N23)c1 (stereo unspecified),-0.058%
18,CCOC(=O)c1cc2c(=O)n3ccccc3nc2n(CCCOC)c1=NC(=O)C(C)Oc1ccccc1 (stereo unspecified),-0.224%
19,CCOC(=O)c1cc2ccccc2nc1C,31.8% (active)
20,CCCCNC(=O)c1c[nH]c2ccc(S(=O)(=O)Nc3ccc(OCC)cc3)cc2c1=O,5.78%
21,CC(=O)N1c2ccccc2N(Cc2ccc([N+](=O)[O-])cc2)C(=O)C1(C)C,2.19%

row,SMILES,activation
1,COc1ccc(NC(=O)CSC2=Nc3ccccc3C3=NC(CC(=O)NCc4ccccc4OC)C(=O)N23)cc1Cl (stereo unspecified),4.46%
2,CCOc1ccc(Cn2nnc(C(=O)Nc3ccc(OC)cc3OC)c2N)cc1,6.39%
3,CCn1c2ccccc2c2nnc(N3CCN(c4cc(C)ccc4C)CC3)nc21,-0.584%
4,Cc1c(-c2nsc(NC(=O)c3cccc(Cl)c3)n2)nnn1-c1ccccc1C(F)(F)F,6.51%
5,Cc1ccc(Cl)cc1N(C)C(=O)Cn1nc(Cc2cccnc2)c2ccccc2c1=O,3.19%
6,Cc1ccc(NC(=O)CSc2nc3c(c(=O)[nH]2)CN(Cc2ccc4c(c2)OCO4)CC3)cc1C,2.15%
7,Cc1ccc(C)c(NC(=O)C2CCCN(S(=O)(=O)c3cn(C)cn3)C2)c1 (stereo unspecified),-0.383%
8,Cc1ccc(CN2CCC(n3nccc3NC(=O)CCCc3ccccc3)CC2)o1,1.76%
9,CCOC(=O)/C(C#N)=C/c1ccc(N2CCCCC2)cc1,68.9% (active)
10,C/C(=N\NC(N)=S)c1ccncc1,0.713%
11,CN(C)CCCn1c(SCc2ccc(Cl)cc2)nnc1-c1ccncc1,0.237%
12,Cc1cccc2cc3c(N)c(C(=O)N4CCCc5ccccc54)sc3nc12,60.4% (active)
13,Cc1ccc(C(=O)Nc2sc(Cc3ccc4c(c3)OCO4)c(C)c2C(N)=O)cc1,-1%
14,N#C/C(=C\c1ccccc1F)c1nc2ccccc2c(=O)[nH]1,6.41%
15,O=C(CSc1nc2c(c(=O)[nH]1)CN(Cc1ccc(F)cc1)CC2)Nc1ccccc1Cl,3.05%
16,Cc1cc(C)cc(OCC(=O)NCc2cc(C)nc3ccccc23)c1,-0.104%
17,COc1cccc(C(=O)NC2CCN(C#N)CC2)c1,0.293%
18,C/C(=C/c1ccccc1)C(=O)N1CCN(c2ccccc2)CC1,0.356%
19,Nc1cc(N2CCCCCC2)c2nonc2c1[N+](=O)[O-],34.1% (active)
20,COC(=O)c1ccc(Sc2ccc(F)cc2)c(N)c1,2.52%
21,CCOC(=O)NN1C(=O)c2ccccc2NC1c1ccccc1O (stereo unspecified),0.398%

row,SMILES,activation
1,N#C/C(=C/c1ccc(N2CCOCC2)o1)C(=O)N1CCOCC1,51.4% (active)
2,Cc1ccc(C(=O)OCC(=O)Nc2ccc(Cl)cn2)cc1S(=O)(=O)N1CCOCC1,5.99%
3,Cc1c(CCO)sc[n+]1CC(=O)OC12CC3CC(CC(C3)C1)C2,2.73%
4,CCCn1c(=O)c(-c2ccccc2)c(O)c2ccccc21,0.534%
5,COc1cccc(C(=O)NC(=O)Nc2nc(C)cc(C(F)(F)F)n2)c1,2.89%
6,O=C(CCc1ccccc1)Nc1ncc([N+](=O)[O-])s1,30.3% (active)
7,COc1cc(OC)c(-n2cc(-c3ccc(Cl)cc3)[nH]c2=O)cc1Cl,87.1% (active)
8,O=C(NC(=S)Nc1ccc(Cl)cc1Cl)C1CC1,1.23%
9,CN1CCN(CCCNC(=O)c2ccc(/C=C3\Oc4ccccc4N(Cc4ccc(Cl)cc4)C3=O)cc2)CC1,87.5% (active)
10,Cc1cccc(NC(=O)N2CCN(C)c3ncccc32)c1C,33.9% (active)
11,Fc1ccccc1Cn1cnc(NC(=S)NCCc2ccccc2)n1,1.4%
12,O=C(CN1C(=O)/C(=C/c2ccccc2F)Sc2ccccc21)NCc1cccnc1,4.38%
13,O=C(NCCCCc1ccccc1)C1CC(c2ccc([N+](=O)[O-])cc2)=NO1 (stereo unspecified),7.04%
14,O=C(c1ccc(Cl)cc1)n1cnc2ccccc21,1.83%
15,O=C(Nc1cccc(-c2nc3ccccc3o2)c1)c1cccc(Br)c1,11.1%
16,CCCN1CCN(CCCNC(=O)c2ccc3nc(Cc4ccccc4)oc3c2)CC1,4.88%
17,CCOC(=O)c1c(C)oc2nc(C)nc(N(CC(C)C)CC(C)C)c12,5.8%
18,COc1ccc(-c2noc(CSc3nc4ccc(C)cc4[nH]3)n2)cc1,5.23%
19,CCOC(=O)C1CCN(c2ncnc3c2c(-c2ccccc2)cn3-c2cccc(C)c2)CC1,-1.59%

# Reference: PubChem BioAssay AID504660 (National Center for Advancing Translational Sciences (NCATS), 2011)
